Screening data deposited in PubChem by National Center for Advancing Translational Sciences (NCATS).
TDP1 block: qHTS Assay for Inhibitors of Tyrosyl-DNA Phosphodiesterase (TDP1); Tyrosyl-DNA phosphodiesterase 1 (Homo sapiens), Q9NUW8; hit rate 0.28% among 350,000; recombinant TDP1, AlphaScreen DNA substrate cleavage; Potency, µM (highest dose often 130 µM), without a hit: at the highest dose activity change, negative = inhibition, actives largely listed as inhibitors; further: on the % scale 0 is the no-effect control and ±100 the full control effect; nearly all actives have a fitted effect of over 40% in size
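Compounds were preincubated with Tdp1 (1 nM final) for 15 min at room temperature before substrate (15 nM final) started a 5 min reaction; beads (10 ug/ml final) were then added for 10 min before AlphaScreen detection.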
ClpP mod: qHTS Assay for Activators of ClpP; ATP-dependent Clp protease proteolytic subunit (Bacillus subtilis (strain 168)), P80244; purified B. subtilis ClpP, FRET peptide cleavage, 20 min; Potency, µM (series often up to 57.5 µM), without a hit: at the highest dose activity change, negative = active; hit rate 1.9% among 340,000; AID 651965, 2013; active means well fitted falling curve with a large enough effect; inconclusive means small, poorly fitted or top-dose-only effect; inactive means no such curve, though single readings can be large or run the other way; further: the source files actives as falling curves though it sought activators and does not explain the sign; nearly all actives have a fitted effect of over 65% in size
Target sequence (P80244 whole entry, looked up): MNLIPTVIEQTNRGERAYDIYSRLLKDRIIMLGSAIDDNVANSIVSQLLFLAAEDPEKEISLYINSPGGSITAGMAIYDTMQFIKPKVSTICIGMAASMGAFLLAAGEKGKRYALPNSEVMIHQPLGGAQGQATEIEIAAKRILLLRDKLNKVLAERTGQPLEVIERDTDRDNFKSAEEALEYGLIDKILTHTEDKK
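ClpP 10 microg/mL final, pH 8 Tris/KCl buffer with BSA, glycerol, Tween-20; compound pinned in; FRET-FV substrate; RT 20 min; Ex320/Em430; ΔFRET vs ADEP 5.8 microM, DMSO, no enzyme.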
TDP1 cell CPT: qHTS for Inhibitors of human tyrosyl-DNA phosphodiesterase 1 (TDP1): qHTS in cells in presence of CPT; chicken DT40 Tdp1-/-;hTDP1 cells + 20 nM CPT, ATP luminescence, 48 h; Potency, µM (titrated, usually from 46.2 µM), inactives show at the highest dose activity change, negative = growth inhibition, actives largely listed as inhibitors; AID 686979, 2013; hit rate 12% among 420,000; further: on the % scale 0 is the no-effect control and ±100 the full control effect; nearly all actives have a fitted effect of over 55% in size
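Cell growth measured by CellTiter-Glo luminescence after a minimum 48 h, 37 C compound exposure with 20 nM CPT in Tdp1-knockout DT40 cells stably expressing hTDP1, seeded 400/well; qHTS titration format.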
TDP1 cell noCPT: qHTS for Inhibitors of human tyrosyl-DNA phosphodiesterase 1 (TDP1): qHTS in cells in absence of CPT; DT40 Tdp1-/- hTDP1 cells, no CPT, ATP luminescence, 48 h; Potency, µM (titrated, usually from 46.2 µM), for inactives: at the top dose activity change, negative = growth inhibition, usual class: inhibitors; hit rate 15% among 420,000; AID 686978, 2013; further: on the % scale 0 is the no-effect control and ±100 the full control effect; nearly all actives have a fitted effect of over 55% in size
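Chicken DT40 Tdp1-/- cells stably complemented with human TDP1 were seeded at 400 cells/well with DMSO in place of 20 nM camptothecin. After compound pinning, cells grew at least 48 hr at 37 °C; viability read by CellTiter-Glo luminescence.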
Starred values were filed as active, the others as inactive; ? = inconclusive; · = no result shown; [ ] = dose if it differs, or a comment. Shown are actives, neighbours in structure and some others; about 17% of the full set was active somewhere. Unless noted, the call rests on the fitted dose curve; in most records, active means well fitted curve in the direction sought with a large enough effect; inconclusive means small, poorly fitted or top-dose-only effect, or another doubt; inactive means no such curve, though single readings can be large; an effect the other way counts as inactive or inconclusive. Potency means the concentration at half of the fitted maximal effect.

SMILES	TDP1 block	ClpP mod	TDP1 cell CPT	TDP1 cell noCPT
Cc1ccc(C2C(C(=O)c3cccs3)=C(O)C(=O)N2c2nnc(C)s2)cc1 (centres undefined)	4%	·	0%	-24%
O=c1c(N2CCc3ccccc3C2)csc2ccc(Br)cc12	7%	-19%	23µM*	?
CC1CCCN(C(=O)N2c3ccccc3Sc3ccccc32)C1 (centres undefined)	2%	-1%	?	13µM*
Cn1c(Cl)c(C(=O)Nc2ccccc2)c2ccccc21	2%	-2%	?	?
C=CCc1cccc(CNc2nc3ccccc3n2C)c1O	·	2%	?	14%
CCOc1ccccc1NC(=O)Cn1c(=O)n(CCCC(=O)NCCOC)c(=O)c2cc(OC)c(OC)cc21	-3%	-16%	5%	-17%
COc1ccc2oc(-c3ccc(C)c(NC(=O)c4ccc(N5CCCCC5)c([N+](=O)[O-])c4)c3)nc2c1	2%	1%	-2%	3%
O=C(c1cc(COc2ccc(F)cc2Cl)on1)N1CCCCC1c1cccnc1 (centres undefined)	3%	-2%	16µM*	13µM*
Cc1ccc2onc(CNC(=O)N3CCN(c4cccc(C)c4C)CC3)c2c1	-3%	0%	?	?
Cc1ccc(C(=O)N(Cc2ccc(N(C)C)cc2)Cc2ccco2)cc1	15%	0%	?	21µM*
CCCC1=Nc2cc(C(=O)NC3CCCC3)ccc2Sc2ccc(C)cc21	0%	1%	1.5µM*	1µM*
CCCC(O)(c1ccc(Cl)cc1)C(CN1CCOCC1)c1ccccc1 (centres undefined)	-4%	1%	?	?
COc1ccccc1OCc1ccc(C(=O)N2CCCCC2)o1	·	·	2%	0%
O=C(Cc1ccccc1)NNC(=S)NC(=O)c1cccs1	5%	0%	?	?
CCCCCCCCCCOCC(O)CN (centres undefined)	6%	·	6.7µM*	6.7µM*
CCc1ccc(OCCNc2cc(N3CCNC(C)C3)ccc2[N+](=O)[O-])cc1 (centres undefined)	4%[56.1 µM]	0%	23µM*	?
COCCNC(=S)N(C)[C@H]1C[C@H]2c3cc(Oc4ccccc4C)ccc3CCN2C(=O)[C@H]1[C@H](C)O	·	-6%	15µM*	8.2µM*
Cc1c(C)n(CC(O)CN2CCCCC2)c2ccccc12 (centres undefined)	-4%	32µM*	-9%	-21%
COc1cccc(C(=O)Oc2cc3c4c(c2)C(C)=CC(C)(C)N4C(=O)C3=O)c1	12%	1%	3.7µM*	3.7µM*
CCOC(=O)c1[nH]c2ccccc2c1NC(=O)c1ccccc1OC	9%	0%	23µM*	15µM*
COc1cccc(-c2nc(NC3CCNCC3)c3ccccc3n2)c1	·	·	?	21µM*
Cc1ccc(Nc2cc(C(=O)NCCc3ccccc3)c3ccccc3n2)c(C)c1	7%	239%	?	?
CCOc1ccc2ccccc2c1/C=N/NC(=O)CNC(=O)c1ccccc1F	0%	·	-18%	?
CC(=O)NS(=O)(=O)c1ccc(NC(=O)C(C)NS(=O)(=O)/C=C/c2ccccc2)cc1 (centres undefined)	1%	-2%	5%	1%
Cc1cccc(NC(=O)CSc2nc3ccc(NC(=O)CSc4nnnn4-c4ccccc4)cc3s2)c1C	3%	·	·	·
O=C(Cc1ccc(S(=O)(=O)N2CCOCC2)s1)Nc1ccc(N2CCOCC2)cc1	5%	·	8%	-10%
CSc1ccc(/C=N/NC(=O)c2ccc(C)c(C)c2)cc1	-5%	?	?	23µM*
COC(=O)c1cccc(C(=O)N2CCc3c(cnc(C)c3CNC(=O)c3ccsc3)C2)c1	·	·	-14%[9.04 µM]	1%
